Screening results as filed in PubChem.
A selection: hits, their analogues and other compounds. The true share with any hit is near 2.3%.
AmpC inh no detg: blocks E. coli AmpC beta-lactamase in detergent-free assay; Potency, µM (top dose mostly 57.1 µM), inactives show at the highest dose activity change, negative = inhibition, most hits filed as inhibitors; P00811; AmpC nitrocefin hydrolysis, absorbance 480 nm, 0.0001% Triton; AID 485341; actives 0.52% (n = 330,000);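 further: plate controls were no compound for no effect and no enzyme for full effect; nearly all actives have a fitted effect of over 20% in size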
Target sequence (P00811 whole entry, looked up): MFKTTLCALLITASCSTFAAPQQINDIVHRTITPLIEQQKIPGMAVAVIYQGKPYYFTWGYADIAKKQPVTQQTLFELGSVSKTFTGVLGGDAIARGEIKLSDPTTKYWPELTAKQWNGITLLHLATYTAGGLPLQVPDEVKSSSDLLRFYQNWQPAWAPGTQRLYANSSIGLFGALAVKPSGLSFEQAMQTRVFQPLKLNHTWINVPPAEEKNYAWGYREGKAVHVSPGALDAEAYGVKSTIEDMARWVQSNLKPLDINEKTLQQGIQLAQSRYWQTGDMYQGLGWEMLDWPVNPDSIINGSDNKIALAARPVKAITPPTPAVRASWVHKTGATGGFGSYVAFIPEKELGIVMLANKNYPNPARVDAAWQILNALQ
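AmpC (5.3 nM in the dispensed reagent) in 20 mM phosphate pH 7.0 with 0.01% (detergent screen) or 0.0001% Triton X-100 was preincubated with compounds for 15 min at room temperature. Nitrocefin was then added from an 800 uM solution, and hydrolysis was followed at 480 nm.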
LASV entry inh: blocks Lassa virus binding to or entry into cells. Potency, µM (titrated, usually from 37.9 µM), for the others: at the highest dose activity change, negative = inhibition, actives largely listed as inhibitors. actives 1.2% (n = 300,000). Lassa virus pseudotype entry inhibition, cell reporter. AID 540256; calls by dose curve; tested in HEK293 cells; further: nearly all actives have a fitted effect of over 50% in size
AMA1 RON2 block: disrupts binding of P. falciparum AMA1 to RON2 | AlphaScreen AMA1-biotinylated RON2 peptide binding | Potency, µM (highest dose often 58.2 µM), inactives show at the highest dose activity change, negative = inhibition, most hits filed as inhibitors | AID 720542 | actives 0.2% (n = 360,000);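 further: 0% = vehicle wells and -100% = peptide control; nearly all actives have a fitted effect of over 45% in size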
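AMA1 (3D7) with his tag at 25 nM final met compounds first, then biotinylated RON2 peptide at 25 nM; detection used donor plus acceptor beads, 10 µg/mL apiece, read by AlphaScreen after 30 min at room temperature.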
AmpC detergent: blocks E. coli AmpC beta-lactamase in detergent assay; Potency, µM (series often up to 114 µM), for the others: at the top dose activity change, negative = inhibition, hits mostly inhibitors; AmpC hydrolysis of nitrocefin, absorbance 480 nm, 0.01% Triton; actives 0.041% (n = 370,000);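 further: 0% = no-compound wells and -100% = no-enzyme wells; nearly all actives have a fitted effect of over 25% in size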
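20 mM phosphate pH 7.0 + 0.01% (detergent screen) or 0.0001% Triton X-100; 5.3 nM AmpC reagent; cpd preinc 15 min RT; nitrocefin (800 uM stock) to start; A480 q20 s × 4 min; Activity was normalised to no-enzyme and no-compound control wells.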
MARV entry inh: blocks Marburg virus binding to or entry into cells. Marburg virus pseudotyped entry inhibition, cell reporter. Potency, µM (titrated, usually from 37.8 µM), inactives show top-dose activity change, negative = inhibition, actives largely listed as inhibitors. AID 540276. actives 1.8% (n = 300,000); calls by dose curve; tested in HEK293 cells
The depositor's hits bear a star; ? = inconclusive; / = no result shown; [ ] = remark or other dose. Unless noted, the call rests on the fitted dose curve; in most records, active means well fitted curve in the direction sought with a large enough effect; inconclusive means small, poorly fitted or top-dose-only effect, or another doubt; inactive means no such curve, though single readings can be large; an effect the other way counts as inactive or inconclusive. Unless noted, on the % scale 0 is the no-effect control and ±100 the full control effect; potency means the concentration at half of the fitted maximal effect.

SMILES	AmpC inh no detg	LASV entry inh	AMA1 RON2 block	AmpC detergent	MARV entry inh
COc1cccc(N2CCN(C(=O)c3cnc4c(-c5ccc(F)cc5)c(C)nn4c3C)CC2)c1	/	4%[46.1 µM]	/	0%	/
Nc1cc([N+](=O)[O-])ccc1Nc1ccc(O)cc1	32µM*	/	-24%	1%	/
COc1ccc(NC(=O)c2cc(S(=O)(=O)NCCC3=CCCCC3)ccc2F)cc1	/	?	/	9%	/
COc1ccc(/C(O)=C2\C(=O)C(=O)N(CCN3CCOCC3)[C@H]2c2cccnc2)cc1OC	/	/	/	/	2%
CC1(C(=O)N/N=C/c2ccc([N+](=O)[O-])o2)CC1(Br)Br (configuration not stated)	-4%	13µM*	9%	-6%	?
Cc1ccc(C(=O)OCn2ncc(Cl)c(Cl)c2=O)cc1	-11%	23µM*	21%	-1%	15µM*
COc1ccc(S(=O)(=O)/N=C2/NC(=O)/C(=C/c3ccco3)S2)cc1	-26%	12%	-13%	-4%	9%
CCOc1ccc2nc(SC3CC(=O)N(c4cccc(OC)c4)C3=O)sc2c1 (configuration not stated)	8.9µM*	27%	59%	-14%	?
CCOc1ccc(OCc2cccc(C(=O)Nc3ccc(CN4CCCCC4)cc3)c2)cc1	21%	?	-26%	-9%	6.5µM*
O=C(N/N=C/c1sc2ccccc2c1O)c1ccccc1	-19%	?	44%	-1%	?
COc1cccc([C@H]2NC(=O)C[C@@H]3C[C@@H](C)[C@@H](c4cccc(OC)c4)N3C(=O)C=CC[C@@H]2C)c1	/	?	/	/	8%[14.2 µM]
O=C(Cn1ncc(Cl)c(Cl)c1=O)Nc1ccc2c(c1)OCO2	20%	/	-10%	10%	/
COc1cccc(C2C(C(=O)c3cc4ccccc4o3)=C(O)C(=O)N2c2cc(C)on2)c1OC (configuration not stated)	-42%	0%	-4%	-2%	-15%
O=C(N/N=C/c1ccccc1Cl)c1n[nH]c2c1CCCC2	-23%	?	11%	?	1.3µM*
Cc1ccc(SCc2cc(=O)[nH]c(Nc3nc(C)c4cccc(C)c4n3)n2)cc1	-18%	-51%[14.3 µM]	3%	-11%	9.2µM*
O=C(NNC(=O)c1ccc2ccccc2c1)c1ccc(Cl)c(Cl)c1	/	0%[46.1 µM]	20%	/	1%[46.1 µM]
Cc1ccc(NC(=O)c2cc(C(=O)c3cc(Cl)ccc3O)cn(-c3ccc(C)cc3)c2=O)cc1	3.2µM*	?	-16%	-6%	?
CCCC1=Nc2cc(C(=O)NC3CCCCC3)ccc2Sc2ccc(C)cc21	/	?	/	-5%	/
Cc1cc(NC(=O)c2noc3c2CCc2ccccc2-3)n(-c2ccccc2)n1	1µM*	/	-2%	2%	/
COc1ccc(N=C2NC(=O)/C(=C/c3ccco3)S2)cc1	11µM*	/	-12%	2%	/
COc1cccc(C2C(C(=O)c3cc4cccc(OC)c4o3)=C(O)C(=O)N2c2cc(C)on2)c1OC (configuration not stated)	20µM*	-17%	-7%	?	-7%
CCn1c(CN2CCOCC2)nc2cc(NC(=O)c3ccc([N+](=O)[O-])cc3)ccc21	/	-18%[46.1 µM]	/	-2%	?
N#Cc1cn(-c2ccccc2)nc1-c1ccccc1	-15%	0%	11%	2%	1%
Cc1csc(=O)n1CCC(=O)OCC(=O)c1c(N)n(CC(C)C)c(=O)n(C)c1=O	-11%	-13%	-11%	-14%	?
COc1ccc(CCNC(=O)CSc2nc(-c3ccc(F)cc3)cc(C(F)(F)F)n2)cc1OC	/	4%[46.1 µM]	/	22%	1%[46.1 µM]
SMILES	AmpC inh no detg	LASV entry inh	AMA1 RON2 block	AmpC detergent	MARV entry inh
[N-]=[N+]=Nc1ccc(C(=O)CSC[C@H](NC(=O)CC[C@H](N)C(=O)O)C(=O)NCC(=O)O)cc1	/	?	/	/	5µM*
COC(=O)c1ccc(NC(=O)C(=O)NCC(c2cccnc2)N2CCN(c3ccccc3)CC2)cc1 (configuration not stated)	/	-9%[46.1 µM]	/	-7%	/
CSc1ccc(C2c3[nH]c4ccccc4c3CCN2C(=O)CCC2CCCC2)cc1 (configuration not stated)	/	?	/	-3%	/
Cc1ccc(-c2nnc3sc(-c4ccncc4)nn23)cc1	-11%	15%	-3%	?	5.8µM*
O=C(c1ccc(N2CCN(C3CC(=O)N(Cc4cccs4)C3=O)CC2)cc1)c1cccnc1 (configuration not stated)	123%	?	0%	6%	?
CC1(C)CC(C(CC(=O)O)c2ccccc2)CCO1 (configuration not stated)	-25%	1%	-3%	?	-15%
CC(=O)Nc1ccc(S(=O)(=O)Nc2cccc(-c3ccc(N4CCC(C)CC4)nn3)c2)cc1	/	11µM*	/	-5%	/
COc1cccc(-c2cn3c(n2)sc2cc(C(=O)NC4CCCCCC4)ccc23)c1	/	11%[46.1 µM]	/	-1%	/
C[C@H](N)CN1CCc2ccc(Br)cc21	/	?	42%	/	3.5µM*
CCN(Cc1ccccc1)c1ccc(/C=N/N=C(N)N)cc1	-41%	8.2µM*	?	-1%	6.5µM*
Cc1oc2ccc(O)c(CN(C)Cc3ccccc3)c2c1C(=O)Nc1cccc(Cl)c1C	/	?	/	-2%	?
Cc1ccc(/C=C2\CCC(C3CCCC3)C2=O)cc1 (configuration not stated)	-23%	0%	8%	-8%	?
CC(=O)N1CCN(CC(=O)Nc2ccccc2Sc2ccccc2)CC1	267%	10µM*	26%	-1%	?
CC(=O)c1c(C)oc2ccc(N(C(=O)Oc3ccccc3)S(=O)(=O)c3ccc(C(C)(C)C)cc3)cc12	/	-7%[46.1 µM]	/	-4%	/
O=c1c2ccccc2nc(/C=C\c2ccccc2[N+](=O)[O-])n1-c1ccccc1O	-38%	7.9µM*	-1%	5%	?
CC(C)Cn1c(N)c(C(=O)COC(=O)CC23CC4CC(CC(C4)C2)C3)c(=O)n(C)c1=O	2%	1.8µM*	-8%	5%	8.9µM*
COc1ccc(Cn2c(C(=O)O)c(CNCc3ccco3)c3ccc(OC)cc32)cc1	/	-25%[46.1 µM]	/	-1%	/
O=C(C1CCC1)N1CCCc2cc(S(=O)(=O)N3CCN(c4ccccc4)CC3)ccc21	5%	11µM*	-19%	-7%	/
COc1ccc(N2CCN(C(=O)c3cc(-c4ccc(C)c(F)c4)on3)CC2)cc1	/	-24%[46.1 µM]	/	-3%	-11%[46.1 µM]
O=C(CCNS(=O)(=O)c1ccc2c(c1)CCN2C(=O)C1CC1)N1CCN(c2ccccc2F)CC1	/	-10%[46.1 µM]	/	-2%	/
O=C(Nc1ccc([N+](=O)[O-])cc1Cl)c1cc(Cl)ccc1O	-22%	1.3µM*	-7%	?	1.1µM*
Cc1cc(Cl)ccc1OCC(=O)Nc1c(Cl)ccc2nsnc12	/	-15%[46.1 µM]	/	-3%	15%[46.1 µM]
CCOc1ccccc1NC(=O)Cn1c(=O)n(-c2ccc(Cl)cc2)c(=O)c2oc3ccccc3c21	/	2%[46.1 µM]	/	-1%	/
CN(C)c1ccc(C2C=C(c3ccc(Cl)cc3OC(F)F)Nc3ncnn32)cc1 (configuration not stated)	-25%	14µM*	-1%	2%	?
CCOC(=O)c1cnc(-n2nc(C)cc2C)nc1NC1CCCC1	90%	?	28%	3%	11µM*
